Assay results published in the supplement of paper PMC3334620.
Over roughly 33,000 sequences, “E-score (-0.5 to 0.5)” has its median near -0.016; the highest 2% begin near 0.32. This is one part of a sample in which the highest values are shown more often than they occur.

Molecular target: T1, Stp1 (UniProt B3LFK1)
T1 sequence: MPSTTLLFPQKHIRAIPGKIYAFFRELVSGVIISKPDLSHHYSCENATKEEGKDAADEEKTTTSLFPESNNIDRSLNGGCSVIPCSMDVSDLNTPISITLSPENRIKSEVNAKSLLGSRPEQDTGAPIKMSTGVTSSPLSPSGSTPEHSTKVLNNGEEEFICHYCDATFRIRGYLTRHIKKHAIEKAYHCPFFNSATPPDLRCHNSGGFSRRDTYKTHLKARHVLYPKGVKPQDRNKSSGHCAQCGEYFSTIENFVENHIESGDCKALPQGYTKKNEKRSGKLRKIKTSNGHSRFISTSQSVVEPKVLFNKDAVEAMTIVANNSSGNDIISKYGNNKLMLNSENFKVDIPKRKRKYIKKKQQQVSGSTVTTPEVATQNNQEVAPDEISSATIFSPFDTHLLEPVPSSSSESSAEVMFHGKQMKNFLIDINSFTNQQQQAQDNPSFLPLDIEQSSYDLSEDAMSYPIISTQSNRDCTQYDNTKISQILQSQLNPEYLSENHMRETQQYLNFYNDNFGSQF
Test: PBM E-score (8-mer binding enrichment) (E-score (-0.5 to 0.5)); higher = stronger / more preferred TF binding
Conditions: protein concentration: 200 nM; construct: GST-full length
Procedure: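 Universal 'all 10-mer' protein binding microarrays (Agilent AMADID 015681) probed with GST-tagged S. cerevisiae TFs (full-length or DBD) made by in vitro transcription/translation (PURExpress), about 100-200 nM. Bound TF was detected with fluorescent anti-GST. Each ungapped 8-mer (which stands for itself and its reverse complement) is scored by the PBM enrichment score (E-score), a modified Wilcoxon-Mann-Whitney statistic from -0.5 to +0.5, computed with the Universal PBM Analysis Suite. Scale: above 0.35 generally sequence-specific binding.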

Row | Sequence | PBM E-score
1 | ATCGTAGG | -0.121
2 | ATTCCTAC | 0.0636
3 | AAGCGGTC | -0.149
4 | GCGCCACA | 0.334
5 | CTCGACGA | -0.13
6 | AGCCAGCA | -0.297
7 | CGATCGAG | 0.0366
8 | AGCCTTTC | -0.0105
9 | ATTGCGCA | -0.0299
10 | CTCGGCTA | 0.0804
11 | GCAGCGGA | -0.0607
12 | ACCGGCGT | 0.0951
13 | GAGCGGCA | 0.44
14 | ACTCGATC | -0.0856
15 | AAGGCGTC | 0.296
16 | CGCGGCCA | 0.269
17 | TATCAATA | 0.0831
18 | GCGCTGCA | 0.232
19 | CAAACTTG | -0.0331
20 | ACGCCTAC | -0.0656
21 | TGCACCAA | -0.0793
22 | ACAGCCGA | -0.0659
23 | AGTGGCAA | 0.162
24 | AGTCGCCC | -0.174
25 | TCCTCTAA | -0.222

Row | Sequence | PBM E-score
26 | AGATGCCT | 0.107
27 | CTAGCCGC | 0.395
28 | GCCGCCGC | 0.424
29 | GAACAGGC | -0.0513
30 | CATGGCGA | -0.0243
31 | CTTCATCA | -0.0498
32 | GACACGGA | 0.315
33 | CACCGTTA | 0.0959
34 | AGGCCTCC | -0.164
35 | CCCGTGGC | 0.046
36 | CTGCGCGC | 0.269
37 | ATGCGCGG | 0.307
38 | CAGGTTGA | -0.216
39 | GTTTATTA | 0.0702
40 | CATTGCGC | 0.0607
41 | ACACGGAG | 0.295
42 | GTTCTGTA | 0.0215
43 | AGGCGCGC | 0.308
44 | ATACGGGC | -0.0186
45 | TACGGTAA | 0.157
46 | ACGTGCCC | 0.18
47 | GCGCGCGA | 0.285
48 | AGCAATTA | 0.0484
49 | CCACGTGC | 0.215
50 | AGCCAAAG | -0.00729

Row | Sequence | PBM E-score
51 | GGGCACAC | -0.098
52 | CCCTATCG | -0.196
53 | CGCGCGTC | 0.16
54 | ATGCGCCA | 0.0976
55 | CCGCGACG | 0.197
56 | GGGCACCA | 0.056
57 | ATTGATTA | 0.338
58 | ATACGCCA | 0.0267
59 | AGCTACTG | -0.229
60 | CTTTTCGA | 0.174
61 | AAAGGCTT | -0.0867
62 | ACAGTGCC | 0.321
63 | AATGTCAC | 0.136
64 | ACAACGAT | 0.00545
65 | CCACCTAG | -0.373
66 | CGCGCTGC | 0.122
67 | AGAACGCA | -0.00423
68 | TGGACAAA | -0.0269
69 | AATGGCAG | 0.0303
70 | GTCAAATA | 0.0762
71 | TGGCGCAA | 0.298
72 | CAGGAGCC | -0.0638
73 | GTTCAAAC | 0.323
74 | AACGGGGG | -0.316
75 | ACGTGCGA | 0.00881

Row | Sequence | PBM E-score
76 | GCCGAGGC | 0.357
77 | GTGTGTTA | 0.029
78 | GGGCGCTA | 0.0956
79 | ATGGGTCA | -0.255
80 | CTGCCCCC | -0.327
81 | ACGGCGAA | 0.465
82 | CCTACGGC | 0.39
83 | AAAGCCGC | 0.369
84 | AGTAGCTA | -0.16
85 | GGCGCCCA | 0.311
86 | CGCCTCTC | 0.0325
87 | ATTTGCCG | 0.335
88 | AGGGCGCG | 0.369
89 | CAGCCGTA | 0.306
90 | GGAAAAAA | 0.149
91 | GCTGTTGA | 0.169
92 | CGGCACAC | 0.381
93 | CGTGCCTA | 0.184
94 | CTCAGTCC | -0.195
95 | CATAGGGC | 0.152
96 | AGCCCGCC | -0.0384
97 | CGGCCTTC | 0.322
98 | AGCTACCG | -0.16
99 | ACCGTACA | 0.117
100 | CGAGTCCG | 0.128

Row | Sequence | PBM E-score
101 | GCGTGAGC | 0.193
102 | AACGCCAC | 0.245
103 | GTCGCAAA | 0.155
104 | GATACGAC | 0.0153
105 | CGCCGTCC | 0.443
106 | AGGATATG | 0.0335
107 | ACGCCGCA | 0.476
108 | AGATCAGG | -0.173
109 | GCGCGCGC | 0.396
110 | CCGAGCCA | -0.0385
111 | ATCCGTAG | 0.112
112 | TGAGAAAA | 0.116
113 | CCGCGGCA | 0.441
114 | ACGCCGTG | 0.485
115 | GTGCGGAA | 0.132
116 | CACCGTTC | 0.0204
117 | CACCTCCG | -0.0858
118 | ACCTCCCG | -0.269
119 | CCGTGCAG | 0.315
120 | CTCCGTAC | 0.184
121 | CGACAGGC | -0.0711
122 | CGGCATCC | 0.353
123 | CTGCACCA | -0.199
124 | GAGACGTA | -0.074
125 | CGGGCGCC | 0.269

Row | Sequence | PBM E-score
126 | CAGCACGC | 0.145
127 | CGCCGTTC | 0.464
128 | CGTGCAAC | 0.138
129 | AATGCGGC | 0.435
130 | GCGCCCCA | 0.353
131 | ACATGGCT | -0.137
132 | CCATAAAG | -0.0597
133 | ATTCCGTA | 0.106
134 | CCGCCGAA | 0.216
135 | ACGCTAAG | 0.00258
136 | CAGCCAGC | -0.244
137 | CGGCAAAA | 0.357
138 | CAAGCGGA | -0.0234
139 | GGACGGCA | 0.441
140 | ATCAGCAT | 0.0572
141 | CTATGCTA | -0.0393
142 | TAGCCGAA | 0.00682
143 | GCGGCATA | 0.435
144 | AACACGGG | 0.116
145 | ATGCGGTC | 0.0837
146 | AGTGCCTG | -0.0958
147 | GATGCCGC | 0.466
148 | CGGCGGTA | 0.335
149 | ATCCGGAT | -0.0475
150 | AGGCATTC | 0.106

Row | Sequence | PBM E-score
151 | CGCCGCTA | 0.299
152 | TCGGCTCA | -0.0668
153 | GCAGAAAC | 0.234
154 | AATGCACT | 0.109
155 | GCGCCTAC | 0.35
156 | GAATCGGC | 0.268
157 | GAAGGCAA | 0.218
158 | ACGTACGC | -0.023
159 | AGACACGG | 0.363
160 | CAGCAATG | -0.194
161 | CACCTATG | -0.108
162 | ATAAAGGA | -0.201
163 | CGCCGTAA | 0.418
164 | CCACCCAC | 0.0467
165 | GTTATAAA | 0.0721
166 | AATGGTCT | -0.0756
167 | AAGGCCGG | 0.128
168 | CGGCTCCA | 0.425
169 | GACGCCGA | 0.304
170 | AAATAAAC | 0.218
171 | CACGGCAA | 0.469
172 | ACAAATGC | 0.155
173 | CGGACGTC | -0.00174
174 | GCCGTCGC | 0.351
175 | GCCGCAGC | 0.394

Row | Sequence | PBM E-score
176 | ACCAGGCT | -0.326
177 | GGCCGTAA | 0.192
178 | ACTTTTTA | 0.157
179 | CCCGTGCG | 0.332
180 | CACGGCTG | 0.363
181 | CTCTACCA | -0.0433
182 | CTTCCCAC | -0.0242
183 | ATGGCGCC | 0.34
184 | CACCCTAG | -0.172
185 | GGGGCGTA | -0.174
186 | CAAAGCCC | -0.0858
187 | CTCGAAAC | 0.113
188 | ACATGCCG | 0.369
189 | ACCAACGG | 0.173
190 | ACGTGCCA | 0.148
191 | AAAGCCTC | 0.204
192 | CCCGCAGA | 0.06
193 | ATGCCGTC | 0.406
194 | GCGCCGAC | 0.309
195 | ATTTGCCC | 0.109
196 | CTGCTTAC | -0.0697
197 | CGGCGTTC | 0.391
198 | CAGCTTGA | -0.0612
199 | CACGGTCC | -0.109
200 | CAGTCTGG | -0.218

Row | Sequence | PBM E-score
201 | ACCCTTTC | -0.15
202 | AAACTGCG | -0.0893
203 | GCCGTGAC | 0.294
204 | AAATGCCG | 0.443
205 | CAGACGGA | 0.0941
206 | ACCGCGGA | -0.0118
207 | CCCTGATC | -0.255
208 | GACGGCAC | 0.453
209 | CCTCCTGC | -0.205
210 | ACGGCTCC | 0.449
211 | GCGCCGCC | 0.454
212 | GGCGCGAA | 0.37
213 | CCCGGGCC | -0.151
214 | CACAGCCG | 0.327
215 | CAAGACCC | -0.272
216 | CTCGGTTA | -0.119
217 | CACTGCCA | 0.0847
218 | GCTTGGAA | -0.00205
219 | GTCGGCTA | -0.0709
220 | ACGTTTAT | 0.0901
